High-throughput results: PubChem BioAssay, Broad Institute
The entries come from a sample that favours hits as a whole.
DUX4 inh: blocks DUX4-driven transcriptional activation | 293T-iDUX4 ZSCAN4-Gaussia luciferase reporter, 24 h; active compounds read low | actives 0.8% (n = 37,000) | activity change, negative = inhibition, % (concentration not given with the values);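 active = mean inhibition of at least 10% in the main channel, exceeding the control channel by a set limit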;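 note: 0% = median of neutral control wells and -100% = median of positive control wells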
* marks the source's active call; other numbers are inactive results; ! = repeats disagree.

SMILES	DUX4 inh
COc1ccc2c3c([nH]c2c1)[C@@H](CO)N(C(=O)c1ccc(F)cc1)CC31CCN(C)CC1	3.2
CCCN1[C@@H]2c3ccc(-c4ccc(F)cc4)c(=O)n3C[C@@H]2[C@@H](CO)[C@@H]1C(=O)OC	1.0
O=C(C[C@H]1CC[C@H](NC(=O)CN2CCOCC2)[C@H](CO)O1)NCCc1ccncc1	2.1
N#Cc1ccc(-c2ccc([C@@H]3[C@H](CO)N4C(=O)CN(C(=O)Cc5ccccc5)C[C@@H]34)cc2)cc1	-1.8
COc1ccc2c3c(n(C)c2c1)[C@H](CO)N(C)CC31CN(C(=O)c2cccnc2)C1	10.0
COc1ccc2c3c(n(C)c2c1)[C@H](CO)N(C(C)=O)CC31CN(C(=O)c2ccccc2)C1	-30.2*
O=C(c1ccc(F)cc1)N1CC[C@@H]2[C@H](CO)Nc3ccc(C#Cc4ccccc4F)cc3[C@@H]21	-29.6*
C[C@H]1CN([C@@H](C)CO)C(=O)c2ccccc2-c2ccccc2CO[C@H]1CN(C)Cc1ccc(O)cc1	4.4
COc1ccc2c3c(n(C)c2c1)[C@H](CO)N(C(=O)CN1CCOCC1)CC31CCN(C)CC1	12.4
O=C(CC(F)(F)F)N1C[C@@H]2[C@H](c3ccccc31)[C@@H](CO)N2C(=O)CN1CCOCC1	-2.0
O=C(CC1CC1)N1CC(=O)N2[C@H](CO)[C@@H](c3ccc(C#Cc4ccccc4)cc3)[C@@H]2C1	-8.8
Cc1cccc(S(=O)(=O)N2CCCCN3[C@@H](CO)[C@H](c4ccc(-c5ccncc5)cc4)[C@@H]3C2)c1	-5.4
O=C(C[C@@H]1C[C@@H]2c3cc(NC(=O)C4CCC4)ccc3O[C@@H]2[C@H](CO)O1)NCCc1ccccc1	-0.1
CC(C)CC#Cc1ccc([C@@H]2[C@H](CO)N3CCCCN(S(=O)(=O)c4ccc(F)cc4)C[C@@H]23)cc1	0.7
O=C(C[C@H]1C[C@@H]2c3cc(NC(=O)c4ccc5c(c4)OCO5)ccc3O[C@@H]2[C@H](CO)O1)NCc1ccccn1	3.2
CO[C@H]1CN(C)C(=O)c2ccc(NC(C)=O)cc2OC[C@@H](C)N(C(=O)c2cnccn2)C[C@@H]1C	5.7
COCC(=O)N1CC[C@@H]2[C@H]1c1cc(-c3ccc(C#N)cc3)ccc1N[C@@H]2CO	-33.7*
COCC(=O)N1CCC2(CC1)CN(Cc1ccccc1Cl)[C@H](CO)c1[nH]c3cc(OC)ccc3c12	0.2
CO[C@@H]1CN(C)C(=O)c2ccc(NC(=O)c3cccc(F)c3)cc2OC[C@@H](C)N(CC2CC2)C[C@H]1C	-4.5
COc1ccccc1CN1[C@H](CO)[C@@H](c2ccccc2)C12CN(C(C)=O)C2	3.8
O=C([C@H]1[C@H](CO)[C@H]2Cn3c(ccc(-c4ccncc4)c3=O)[C@H]2N1CCC(F)(F)F)N1CCOCC1	2.9
O=C(C1CCOCC1)N1C[C@@H]2N[C@H](C1)C2c1ccc(-c2cccc(F)c2)cc1 (some centres undefined)	-7.8
O=C(C[C@H]1C[C@H]2c3cc(NC(=O)Cc4ccncc4)ccc3O[C@H]2[C@@H](CO)O1)NCCc1ccccc1	-8.0
CNC[C@H]1Oc2ccc(NS(=O)(=O)c3cccs3)cc2C(=O)N([C@@H](C)CO)C[C@@H]1C	4.9
CO[C@@H]1CC[C@H]2CCOc3c(C#N)cccc3C(=O)N(C)[C@@H](C)C(=O)N(C)C[C@H]1O2	0.2
SMILES	DUX4 inh
Cc1ccccc1S(=O)(=O)N1CCCCN2[C@H](C1)[C@@H](c1ccc(-c3cccnc3)cc1)[C@@H]2CO	-4.8
C[C@@H]1CN([C@@H](C)CO)C(=O)c2c(c3ccccc3n2C)-c2ccccc2CO[C@@H]1CN(C)Cc1ccc(-c2ccccc2)cc1	12.7
Cc1ccc(S(=O)(=O)Nc2ccc3c(c2)C(=O)N([C@@H](C)CO)C[C@H](C)[C@H](CN(C)S(=O)(=O)c2cccs2)OCCCC[C@@H](C)O3)cc1	-1.7
C[C@@H]1CN([C@@H](C)CO)C(=O)c2ccccc2-c2ccccc2CO[C@@H]1CN(C)Cc1ccc(F)cc1	-0.1
COCC(=O)N1CC2(CN(C(=O)NC(C)C)C2)c2c(n(C)c3cc(OC)ccc23)[C@@H]1CO	7.7
CC(=O)N1CC[C@@H]2[C@H]1c1cc(-c3ccccc3)ccc1N(C)[C@@H]2CO	14.6
Cc1ccc(-c2ccc(C3[C@@H]4CN(Cc5ccccc5)C[C@H]3N4)cc2)cc1 (some centres undefined)	5.9
CCC(=O)N1[C@H](CO)[C@H](c2ccccc2)C12CN(C(=O)c1ccc(F)cc1)C2	2.3
CCCNC(=O)N1CC2(C1)[C@H](c1ccccc1)[C@H](CO)N2CC1CC1	6.2
CC(C)CC#Cc1ccc([C@@H]2[C@@H](CO)N3CCCCN(S(=O)(=O)Cc4ccccc4)C[C@@H]23)cc1	-14.0*
CC(C)NC(=O)N1CC2(C1)[C@H](c1ccccc1)[C@H](CO)N2C(=O)C1CCCC1	0.1
COc1ccc2c3c([nH]c2c1)[C@H](CO)N(Cc1ccncc1)CC31CN(S(C)(=O)=O)C1	8.7
COc1ccc2c3c([nH]c2c1)[C@@H](CO)N(Cc1ccccc1Cl)CC31CCN(C(=O)C2CC2)CC1	-20.8*
COc1ccc(C#Cc2ccc3c(c2)[C@@H]2[C@@H](CCN2C(C)=O)[C@@H](CO)N3)cc1	19.5
COc1ccc(C[C@@H]2CCn3cc(nn3)COC[C@@H](Cc3ccccc3)NC2=O)cc1	1.9
Fc1ccc(-c2ccc(C3[C@@H]4CN(Cc5cccc(F)c5)C[C@H]3N4)cc2)cc1 (some centres undefined)	-36.0*!
O=C(c1cccnc1)N1C[C@@H]2[C@H](c3ccccc31)[C@H](CO)N2C(=O)C1CCOCC1	1.6
COc1ccc2c3c([nH]c2c1)[C@H](CO)N(C(=O)C1CCC1)CC31CCN(C(=O)c2ccccn2)CC1	7.1
CN(C)C(=O)[C@H]1[C@H](CO)[C@H]2Cn3c(ccc(-c4ccccc4)c3=O)[C@@H]1N2Cc1ccccn1	0.5
O=C(C[C@H]1CC[C@@H]2[C@H](COC[C@H](O)CN2C(=O)c2ccccc2)O1)NC1Cc2ccccc2C1	10.0
N#Cc1ccc(-c2ccc(C3[C@@H]4CN(C(=O)c5ccncc5)C[C@H]3N4)cc2)cc1 (some centres undefined)	-5.9
COc1cccc(CN2CC3(CCN(C)CC3)c3c([nH]c4cc(OC)ccc34)[C@@H]2CO)c1	-3.5
C[C@H]1CN([C@@H](C)CO)C(=O)c2c(c3ccccc3n2C)-c2ccccc2CO[C@@H]1CN(C)Cc1ccc(Cl)c(Cl)c1	-49.0*
C[C@H](CO)N1C[C@H](C)[C@@H](CN(C)Cc2cccc(C(F)(F)F)c2)OCc2ccccc2-c2ccccc2C1=O	-42.4*
COc1ccc2c3c(n(C)c2c1)[C@H](CO)N(CC1CC1)CC31CN(C(=O)c2ccc(F)cc2)C1	-37.2*
O=C(C[C@@H]1CC[C@H]2[C@@H](COC[C@@H](O)CN2Cc2ccncc2)O1)NCc1ccncc1	2.5
C[C@@H]1CN([C@H](C)CO)C(=O)c2ccccc2-c2ccccc2CO[C@@H]1CN(C)Cc1cccc(F)c1	-7.1
N#Cc1cccc(-c2ccc(C3[C@@H]4CN(C(=O)Cc5ccncc5)C[C@H]3N4)cc2)c1 (some centres undefined)	-26.3*!
